Screening results from PubChem.
APEX1 inh: APE1 (human) endonuclease inhibition; P27695; recombinant APE1, TAMRA/BHQ-2 abasic DNA cleavage fluorescence; Potency, µM (titrated, usually from 65.8 µM), usual class: inhibitors; 0.35% of 350,000 active; AID 2517; further: nearly all actives have a fitted effect of over 55% in size
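Quantitative HTS: incision of a TAMRA/BHQ-2 double-stranded substrate bearing a tetrahydrofuran abasic site by 0.75 nM APE1 raises fluorescence. Substrate 50 nM final, added after 15 min compound preincubation at room temperature; progress as third-minus-first kinetic read difference.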
PI4K2A inh: inhibitors of human PI4K2A; activity change, negative = inhibition, % at 76.9 µM; purified PI4K2A, ADP-Glo luminescence, 1 h; stronger effect = lower value; Q9BTU6; AID 1346378; 0.13% of 420,000 active; in the data active means activity change below about -50%; inconclusive means mostly about -30% to -49%
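In this quantitative HTS, ADP production by PI4K2A was quantified luminescently after 1 h at ambient temperature; 100 microM adenosine served as plate-quality control.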
FEN1 inh: human FEN1 inhibition; Recombinant FEN1 flap cleavage, fluorescence, 15 min; Potency, µM (titrated, usually from 114 µM), actives largely listed as inhibitors; 0.35% of 390,000 active; further: nearly all actives have a fitted effect of over 65% in size
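FEN1 at 10 nM, compound pretreatment for 15 min (room temperature), 50 nM final substrate to initiate; endpoint reads at 0 and 15 min; DMSO-only plates used as vehicle background.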
TDP1 block: inhibitors of human tyrosyl-DNA phosphodiesterase TDP1; Q9NUW8; Potency, µM (highest dose often 130 µM), actives largely listed as inhibitors; AID 485290; recombinant TDP1, AlphaScreen DNA substrate cleavage; 0.28% of 350,000 active; further: nearly all actives have a fitted effect of over 40% in size
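Compounds were preincubated with Tdp1 (1 nM final) for 15 min at room temperature before substrate (15 nM final) started a 5 min reaction; beads (10 ug/ml final) were then added for 10 min before AlphaScreen detection.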
Tb PGK inh: blocks T. brucei phosphoglycerate kinase | P07378 | PGK/GAPDH coupled, Kinase-Glo luminescence, 60 min | Potency, µM (titrated, usually from 57.5 µM), usual class: inhibitors | 0.043% of 380,000 active | AID 602233; further: nearly all actives have a fitted effect of over 60% in size
Target sequence (P07378 whole entry, looked up): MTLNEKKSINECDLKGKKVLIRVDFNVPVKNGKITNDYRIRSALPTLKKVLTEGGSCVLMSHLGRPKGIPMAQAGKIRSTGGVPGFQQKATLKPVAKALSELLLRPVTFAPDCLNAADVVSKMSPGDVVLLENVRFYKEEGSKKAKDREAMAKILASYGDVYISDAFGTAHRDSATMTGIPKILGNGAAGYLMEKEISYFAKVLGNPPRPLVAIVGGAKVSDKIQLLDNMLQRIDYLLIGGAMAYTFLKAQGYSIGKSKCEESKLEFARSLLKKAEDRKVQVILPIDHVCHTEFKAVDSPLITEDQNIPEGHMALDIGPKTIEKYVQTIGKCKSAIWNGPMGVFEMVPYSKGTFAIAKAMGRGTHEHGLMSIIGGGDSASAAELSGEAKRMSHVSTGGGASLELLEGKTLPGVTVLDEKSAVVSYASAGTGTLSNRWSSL
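Luminescent ATP detection (Kinase-Glo Plus) follows a 60-minute room-temperature incubation, with wells lacking PGK as controls. Buffer: 100 mM TEA (pH 7.6), 5 mM MgCl2, 0.01% Tween-20. Coupling enzyme GAPDH (100 nM final) supplies unstable 1,3-BPG in-well.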
Tb PFK inh-1: inhibitors of T. brucei phosphofructokinase; 0.17% of 330,000 active; AID 485367; Potency, µM (highest dose often 57.5 µM), most hits filed as inhibitors; T. brucei PFK, ADP-Glo luminescence; further: nearly all actives have a fitted effect of over 60% in size
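Compounds were pin-transferred as a titration series up to 57 uM into substrate buffer (0.5 mM F6P, 0.1 mM ATP, pH 8.0), then 1.25 nM PFK was added and reactions ran 45 min before ADP-Glo detection.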
TbPFK ATP: Tb phosphofructokinase inhibition, orthogonal luminescence; shares compounds with Tb PFK inh-1; Tb PFK enzyme, ATP depletion, Kinase-Glo Plus luminescence; Potency, µM (top dose mostly 57.5 µM); 47% of 1,100 active; calls by dose curve; further: nearly all actives have a fitted effect of over 60% in size
Tb PFK inh-2: T. brucei PFK enzyme inhibition, hit validation; shares compounds with Tb PFK inh-1; purified T. brucei PFK, ADP-Glo luminescence, 45 min; Potency, µM (doses to about 57.5 µM), hits mostly inhibitors; 41% of 1,100 active; AID 504637; further: nearly all actives have a fitted effect of over 60% in size
Each line names hits and unclear results; the compound was inactive in the other large screens (follow-up assays come after a bar, where shown). Sampled rows, rich in hits. Any-hit rate of the full collection: about 0.8%. Unless noted, the call rests on the fitted dose curve; in most records, active means well fitted curve in the direction sought with a large enough effect; inconclusive means small, poorly fitted or top-dose-only effect, or another doubt; inactive means no such curve, though single readings can be large; an effect the other way counts as inactive or inconclusive.

Oc1c(Cl)cc(Cl)cc1CN1CCN(Cc2ccccc2)CC1	none
O=C(COc1ccc(/C=C\[N+](=O)[O-])cc1)N1CCOCC1	APEX1 inh inconclusive, Tb PFK inh-1 inconclusive | TbPFK ATP inactive | Tb PFK inh-2 inconclusive
Cc1[nH]c(=S)sc1Cc1ccc(Cl)c(Cl)c1	APEX1 inh inconclusive, Tb PFK inh-1 19µM (no result: PI4K2A inh, FEN1 inh, Tb PGK inh) | TbPFK ATP 27µM | Tb PFK inh-2 24µM
CCOc1ccc(C=NNc2ccc(S(=O)(=O)Nc3ccccc3C(=O)O)cc2[N+](=O)[O-])cc1OC	APEX1 inh 17µM, FEN1 inh 79µM, Tb PGK inh inconclusive, Tb PFK inh-1 inconclusive (no result: TDP1 block) | TbPFK ATP 6µM | Tb PFK inh-2 3µM
COC(=O)CCCc1[se]c2ccccc2c1I	none (no result: PI4K2A inh, FEN1 inh, Tb PGK inh, Tb PFK inh-1)
O=C(CSc1nc2ccccc2s1)Nc1ccc(Cl)c(C(=O)O)c1	Tb PFK inh-1 inconclusive | TbPFK ATP inactive | Tb PFK inh-2 inactive
CC(=O)N[C@@H]1c2c(ccc3ccccc23)OC[C@@H]1COC(C)=O	Tb PFK inh-1 inconclusive | TbPFK ATP inactive | Tb PFK inh-2 inconclusive
NC(=O)c1cc(S(=O)(=O)N2CCN(c3ccc([N+](=O)[O-])cc3)CC2)cs1	Tb PFK inh-1 21µM | TbPFK ATP 12µM | Tb PFK inh-2 27µM
O=C(NCCc1ccccc1)[C@@H]1CC=C[C@@H]2CCN(Cc3ccc(Cl)c(Cl)c3)C(=O)[C@@H]21	FEN1 inh inconclusive (no result: APEX1 inh, TDP1 block, Tb PFK inh-1)
C[C@@H]1C[C@@H]2[C@H]([C@H]3C=C(COC(=O)c4ccccc4)[C@@H](O)[C@]4(O)[C@@H](O)C(OC(=O)c5ccccc5)=C[C@@]14C3=O)C2(C)C	none (no result: PI4K2A inh, FEN1 inh, Tb PGK inh, Tb PFK inh-1)
O=C(NN=Cc1ccc(N(CCCl)CCCl)cc1)c1cccnc1	none (no result: APEX1 inh, TDP1 block, Tb PFK inh-1)
O=C(CCN1CCN(Cc2ccccc2)CC1)NNC(=O)Cc1ccc(Cl)c(Cl)c1	Tb PFK inh-1 17µM | TbPFK ATP 8.5µM | Tb PFK inh-2 11µM
Clc1ccc(Cn2cc(Br)cn2)cc1Cl	Tb PFK inh-1 24µM | TbPFK ATP 6µM | Tb PFK inh-2 12µM
O=[N+]([O-])c1ccc(OP(=O)(O)Oc2ccc([N+](=O)[O-])cc2)cc1	none (no result: APEX1 inh, TDP1 block, Tb PFK inh-1)
Cc1cc(C)c2oc(C(=O)Nc3ccc(S(=O)(=O)Nc4nccs4)cc3)cc(=O)c2c1	Tb PFK inh-1 inconclusive (no result: TDP1 block) | TbPFK ATP inactive | Tb PFK inh-2 inconclusive
Cc1cc(F)ccc1NCc1ccc([N+](=O)[O-])cc1	Tb PFK inh-1 inconclusive | TbPFK ATP inconclusive | Tb PFK inh-2 inconclusive
C=CCN1CCc2cccc3c2C1Cc1ccc(O)c(O)c1-3 (configuration not stated)	APEX1 inh inconclusive (no result: PI4K2A inh, FEN1 inh, Tb PGK inh, Tb PFK inh-1)
O=C(Nc1ccc(Cl)cc1)N1CC1	none (no result: APEX1 inh, TDP1 block, Tb PFK inh-1)
COc1cccc(NC(=S)Nc2ccc(O)cc2)c1	Tb PFK inh-1 inconclusive (no result: TDP1 block) | TbPFK ATP inconclusive | Tb PFK inh-2 inactive
COc1ccc(C(=O)CSC#N)cc1OC	Tb PFK inh-1 inconclusive | TbPFK ATP 4.8µM | Tb PFK inh-2 12µM
Cc1ccn(-c2cc(O)c(-n3ccc(C)n3)cc2O)n1	Tb PFK inh-1 inconclusive | TbPFK ATP inactive | Tb PFK inh-2 inconclusive
O=C(Cc1ccc(Cl)c(Cl)c1)N/N=C/c1cccnc1	Tb PFK inh-1 12µM | TbPFK ATP 5.4µM | Tb PFK inh-2 12µM
CC[C@H]1C2CC3[C@@H]4N(C)c5ccccc5[C@]45C[C@@H](C2[C@H]5O)N3[C@@H]1O (some centres not stated)	none (no result: PI4K2A inh, FEN1 inh, Tb PGK inh, Tb PFK inh-1)
CN1CCN(C(=S)C(=O)Nc2ccc(Br)cc2)CC1	FEN1 inh inconclusive, Tb PFK inh-1 12µM | TbPFK ATP 7.6µM | Tb PFK inh-2 12µM
O=[N+]([O-])c1ccccc1-c1ccccc1	none (no result: PI4K2A inh, FEN1 inh, Tb PGK inh, Tb PFK inh-1)
O=C(c1cccs1)c1cn(Cc2ccccc2Cl)c2ccccc12	none
N/C(Cc1ccc(Cl)c(Cl)c1)=N\OC(=O)c1cccs1	Tb PFK inh-1 inconclusive | TbPFK ATP 11µM | Tb PFK inh-2 inconclusive
Nc1c(Cl)c(Cl)c(Cl)c(Cl)c1Cl	none (no result: APEX1 inh, FEN1 inh, TDP1 block, Tb PGK inh, Tb PFK inh-1)
Cc1ccc(NC(=O)c2ccc(Cl)c(N3C(=O)C=CC3=O)c2)cc1	Tb PFK inh-1 inconclusive | TbPFK ATP 12µM | Tb PFK inh-2 inconclusive
